Most compounds without a hit are left out; they make up all but 1.2% or so of the library.
RAD52 inh: RAD52 (human) annealing inhibition. P43351. recombinant RAD52 DNA annealing, FRET fluorescence. inhibition, % at 18.7 µM. actives 0.46% (n = 360,000). AID 651710;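 active = every replicate showing at least 50% inhibition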
CASP6 VEID inh: blocks human caspase-6 cleavage activity; inhibition, % at 12.5 µM; AID 686996; actives 0.53% (n = 350,000); P55212; purified caspase-6, Z-VEID-R110 cleavage fluorescence;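 active = mean inhibition across replicates at least about 35%, with every replicate also reaching that limit, limit read from the data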
MLL AF4-AF9 inh: MLL-AF4/AF9 protein interaction inhibition; AID 651704; actives 0.47% (n = 350,000); AlphaScreen, biotin-AF4 peptide binding to FLAG-AF9; inhibition, % at 10 µM; P42568;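 active = every replicate reaching a set inhibition limit, whatever the replicate mean, cut at about 25% in these data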
Target sequence (P42568 whole entry, looked up): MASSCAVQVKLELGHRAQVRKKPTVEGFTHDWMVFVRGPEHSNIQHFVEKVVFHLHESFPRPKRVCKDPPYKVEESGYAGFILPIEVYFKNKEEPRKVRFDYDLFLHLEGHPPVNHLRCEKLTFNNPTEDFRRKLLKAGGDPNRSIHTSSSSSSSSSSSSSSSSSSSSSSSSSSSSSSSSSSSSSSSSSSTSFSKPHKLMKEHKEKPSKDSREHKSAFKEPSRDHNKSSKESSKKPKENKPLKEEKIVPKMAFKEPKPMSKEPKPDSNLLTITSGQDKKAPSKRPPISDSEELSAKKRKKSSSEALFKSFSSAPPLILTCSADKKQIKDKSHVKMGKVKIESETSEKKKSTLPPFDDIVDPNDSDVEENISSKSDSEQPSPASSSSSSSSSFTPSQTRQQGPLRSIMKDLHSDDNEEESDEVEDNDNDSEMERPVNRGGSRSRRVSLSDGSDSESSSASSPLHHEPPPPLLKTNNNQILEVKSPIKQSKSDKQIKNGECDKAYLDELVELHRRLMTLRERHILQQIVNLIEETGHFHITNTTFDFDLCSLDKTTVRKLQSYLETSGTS
Glyco luc inh: N-linked glycosylation inhibition; D54 ERlucT glycosylation luciferase reporter, 24 h; percent of 100 nM tunicamycin response; reporter increase, % at 12.5 µM; actives 0.23% (n = 360,000); AID 588692;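 active = mean luciferase reporter signal, scaled so untreated is 0 and the glycosylation-blocking control 100, at or above a set limit in every replicate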;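 note: luciferase carries N-glycosylation sites so blocking glycosylation raises the light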
RAD54 branch: blocks human RAD54 Holliday junction branch migration; Q92698; FAM/BHQ fluorescence; inhibition, % at 10.4 µM; actives 0.14% (n = 360,000); AID 602329;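 active = mean normalized replicate activity at least 40 and at least half of replicates scoring 40 or more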;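 note: inhibitors cause a drop in the FAM fluorescence signal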
Numbers stand for hits; i = inactive; nt = not tested or not shown.

SMILES	RAD52 inh	CASP6 VEID inh	MLL AF4-AF9 inh	Glyco luc inh	RAD54 branch
CC(=O)Nc1ccc(S(=O)(=O)Nc2nc3ccccc3nc2Nc2cccc(O)c2)cc1	i	i	i	i	nt
Cc1ccc(C(=O)N/C(=C/c2cccs2)C(=O)NCCc2c[nH]c3ccccc23)cc1	i	i	i	55	i
C[C@@]12C(=O)Nc3ccc(F)cc3C(=O)N1[C@H]1c3cc(Cl)ccc3OC[C@@H]1[C@@H]2c1ccccc1	i	i	i	28	i
COc1ccc2c3c(n(C)c2c1)[C@@H](CO)N(C(=O)CN1CCOCC1)CC31CN(C(=O)C2CC2)C1	nt	nt	i	nt	nt
O=C(Nc1cccc(NC(=O)c2cccs2)c1)c1ccc([N+](=O)[O-])o1	i	i	i	59.3	i
N#Cc1c(N2CCCC(O)C2)nc(N)c2c(N)nc3c(c12)CC(=O)N3C12CC3CC(CC(C3)C1)C2 (centres undefined)	nt	nt	nt	41	i
COc1cc(NCCCC(C)N)c2ncccc2c1 (centres undefined)	nt	nt	nt	i	69.4
O=C(O)c1cc(N2N=C(C(F)(F)F)/C(=C/C=C/c3ccco3)C2=O)ccc1Cl	i	95.4	i	i	nt
COC(=O)c1ccccc1Nc1ccccc1	nt	nt	nt	i	i
CN(C)CC#Cc1cccc(-c2nc(C(=O)N[C@@H]3CCN(Cc4ccccc4)C3)cc3c2[C@H](CCO)N(S(=O)C(C)(C)C)C3)c1 (some centres undefined)	i	i	i	nt	nt
Cc1ccc2nc(N(CCCN(C)C)C(=O)c3ccco3)sc2c1	i	i	i	i	nt
COc1ccc2c3c(n(C)c2c1)[C@H](CO)N(C(=O)Nc1ccc(F)cc1)CC31CCN(C(=O)c2ccccc2F)CC1	i	i	i	nt	nt
C/C=C/c1ccc(C2[C@@H]3CN(C(=O)c4ccc5c(c4)OCO5)C[C@H]2N3)cc1 (some centres undefined)	i	i	i	nt	nt
Cc1ccc2c(c1)[C@H]1[C@H](CO2)[C@H](c2ccccc2)[C@]2(C)C(=O)Nc3ccc(Br)cc3C(=O)N12	i	i	i	30	i
CCOC(=O)N1CCN(C2=C(NS(=O)(=O)c3ccc(Br)cc3)C(=O)c3ccccc3C2=O)CC1	i	i	32	i	i
O=C(NCCCN1CCCCCC1)c1cc2c(=O)oc3ccccc3c2s1	i	i	i	i	i
COc1ccc(NC(=O)N(C)C[C@H]2Oc3c(NC(=O)Nc4ccc(F)cc4)cccc3C(=O)N([C@H](C)CO)C[C@H]2C)cc1	i	i	i	nt	i
C[C@H](NC(=O)N(C)C[C@H]1OCc2ccccc2-c2ccccc2C(=O)N([C@H](C)CO)C[C@H]1C)c1ccccc1	i	i	i	nt	i
CC=Cc1ccc2n(c1=O)C[C@H]1[C@H](CO)[C@@H](C(=O)NCc3ccc4c(c3)OCO4)[C@@H]2N1C(=O)COC (mixture of isomers)	i	i	i	nt	i
Nc1cccc2cc(S(=O)(=O)O)ccc12	i	64.3	i	i	i
C[C@H](NC(=O)C[C@H]1C[C@H]2c3cc(NS(C)(=O)=O)ccc3O[C@H]2[C@H](CO)O1)c1ccccc1	i	i	i	nt	i
C=CCNc1nc(Nc2cc(Cl)ccc2OC)nc(OC)n1	i	39.4	i	i	i
CN(C)/N=C/C=C1\CCC/C(=C\c2ccc(F)c(F)c2)C1=O	i	i	i	32	nt
O=C(O)CN1C(=O)C=CC1=O	i	36	i	i	i
Nc1ccc(N=Nc2ccccc2)c2ccccc12	i	i	i	i	i
SMILES	RAD52 inh	CASP6 VEID inh	MLL AF4-AF9 inh	Glyco luc inh	RAD54 branch
C[C@@H]1CN([C@H](C)CO)C(=O)c2cc(NC(=O)c3ccccc3)ccc2O[C@@H](C)CCCCO[C@@H]1CN(C)S(=O)(=O)c1ccc(Cl)cc1	i	i	i	nt	i
COc1ccc(-c2ccc3c(c2)[C@H]2[C@H](CCN2C(=O)C2CCOCC2)[C@@H](CO)N3C)cc1	nt	nt	nt	nt	i
COC(=O)c1ccccc1CSc1nsc(/C=C/N(C)C)c1C#N	i	37	nt	i	i
COc1ccc(-c2cc3ccccc3oc2=O)cc1NC(=O)c1ccc([N+](=O)[O-])o1	nt	nt	nt	50	nt
O=C(O)/C=C/C(=O)N1Cc2cc3ccccc3nc2C1	i	54.4	i	i	i
Cc1cc(NCCN2CCOCC2)n2c(nc3ccccc32)c1C#N	nt	nt	nt	i	i
Cc1cc(C(=O)Nc2ccc3c(c2)C(=O)N(C)[C@H]2CC[C@H](CC(=O)Nc4ccc(Cl)cc4)O[C@@H]2CO3)no1	i	i	i	nt	i
Fc1ccc(N2CCN(C3=Nc4cccc5cccc3c45)CC2)cc1	i	i	32	i	nt
Cc1ccc(NC(=O)C2CCCN(S(=O)(=O)c3cnc[nH]3)C2)c(Br)c1 (centres undefined)	i	i	i	i	i
NS(=O)(=O)c1ccc(NC(=O)c2cccc3ccccc23)cc1	i	i	i	i	i
CCc1cccc(C)c1NC(=O)CC(C)(C)CC(=O)O	i	i	i	i	nt
Cc1ccccc1-c1cnc2c(c1)C(=O)N([C@@H](C)CO)C[C@@H](C)[C@@H](CN(C)C(=O)c1ccccc1)O2	nt	nt	nt	nt	i
CNC[C@@H]1OCCCC[C@@H](C)Oc2ccc(NC(=O)c3ccncc3)cc2C(=O)N([C@H](C)CO)C[C@H]1C	i	i	i	nt	i
Cc1ccc(Nc2c(-c3ccccn3)nc3ccc(C)cn23)cc1	i	i	nt	i	i
O=C(COC(=O)c1c2c(nc3ccccc13)/C(=C\c1ccco1)CC2)NC1CCCC1	i	43	i	i	nt
CC(=O)OCC1=C(C(=O)O)N2C(=O)C(NC(=O)c3ccc(COc4c(C)cccc4Cl)o3)C2SC1 (centres undefined)	i	40.5	i	i	i
CC(/C=C1\SC(=S)N(CCCC(=O)Nc2ccc(C(=O)O)cc2)C1=O)=C\c1ccccc1	nt	nt	nt	i	i
C[C@H](CO)N1C[C@H](C)[C@H](CN(C)Cc2ccc(-c3ccccc3)cc2)Oc2ccc(NC(=O)CCCN(C)C)cc2C1=O	i	i	i	nt	i
COc1cc2c(cc1OC)C(c1cccs1)N(C(=S)NC(C)C)CC2 (centres undefined)	i	i	i	45	nt
COCCNC(=O)C[C@@H]1CC[C@@H]2[C@@H](COc3ccc(NC(=O)COC)cc3C(=O)N2C)O1	i	i	i	nt	i
O=C(N/N=C/c1sc(N2CCOCC2)nc1-c1ccccc1)c1ccc(O)cc1	i	i	i	i	nt
COc1ccc(-c2ccc3c(c2)[C@@H]2[C@@H](CCN2C(=O)C2CCC2)[C@H](CO)N3C)cc1	i	nt	33	nt	nt

Assay outcomes (PubChem BioAssay)
